Assay [1] has as its target Luciferin 4-monooxygenase (Photinus pyralis) (UniProt P08659). Kind of assay: qHTS assay to identify small molecule inhibitors of firefly luciferase (AID 1224835). Note: series mostly up to about 120 µM; nearly all actives have a fitted effect of over 25% in size. Summed up:
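Inhibition of purified Photinus luciferase is measured by luminescence. Substrate levels (D-luciferin, ATP) sit at their KM values. Each compound is tested in a concentration series.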
For orientation: In qHTS, concentration-response curves come from the screen itself.

Assay [2] in a line: qHTS assay to identify small molecule agonists of the constitutive androstane receptor (CAR) signaling pathway - cell viability counter screen (AID 1224836). Note: series mostly up to about 92 µM; nearly all actives have a fitted effect of over 45% in size. Summed up: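 Counter screen multiplexed with the CAR reporter readout: HepG2 cells co-transfected with hCAR and the CYP2B6-2.2kb construct receive a 15-concentration compound series and 0.75 uM PK11195 (final), then CellTiter-Fluor fluorescence is read after 23 h.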

Assay [3] can be described thus: qHTS assay to identify small molecule antagonists of the constitutive androstane receptor (CAR) signaling pathway - cell viability counter screen (AID 1224837). Note: series mostly up to about 92 µM; nearly all actives have a fitted effect of over 45% in size. Put shortly: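 HepG2 cells stably expressing hCAR and a CYP2B6-2.2kb reporter were plated and pre-incubated 4 hr at 37 C/5% CO2, then given compounds at 15 concentrations plus 50 nM CITCO (final). After 23 hr, viability was read by CellTiter-Fluor fluorescence.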

Assay [4] concerns the target Nuclear receptor subfamily 1 group I member 3 (Homo sapiens) (UniProt Q14994). Kind of assay: qHTS assay to identify small molecule antagonists of the constitutive androstane receptor (CAR) signaling pathway (AID 1224838). Note: nearly all actives have a fitted effect of over 40% in size. Summed up: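 HepG2 cells stably co-transfected with hCAR and a CYP2B6-2.2kb luciferase reporter were seeded 4 h before compound addition at 15 concentrations. Cells were stimulated with 50 nM CITCO (final) for 24 h at 37 C; luciferase luminescence was then read.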

Assay [5] has the same target. Nature of the assay: qHTS assay to identify small molecule agonists of the constitutive androstane receptor (CAR) signaling pathway (AID 1224839). Note: series mostly up to about 92 µM; nearly all actives have a fitted effect of over 15% in size. Put shortly: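 A 15-concentration quantitative screen uses HepG2 cells co-transfected stably with human CAR and CYP2B6-2.2kb reporter. Treatment lasts 24 h with 0.75 uM PK11195 final present; ONE-Glo luminescence is the signal.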

Assay [6] in a line: qHTS assay to identify small molecule antagonists of the estrogen related receptor signaling pathway with the pleiotropic PPARgamma coactivator (PGC) from Tox21 10K library - cell viability counter screen (AID 1224840; active = well fitted cell-killing curve with a large enough effect in the repeat runs, not every such curve was filed as active; note: nearly all actives have a fitted effect of over 40% in size). Put shortly:
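PGC/ERR cells were seeded at 2,000 cells/well and left 6 hours at 37 C/5% CO2 before pin-tool addition of compounds in DMSO. After 17.5 hours at 37 C, CellTiter-Fluor was added and fluorescence read 30 minutes later.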

Assay [7] is described as follows: qHTS assay to identify small molecule agonists of the hypoxia (HIF-1) signaling pathway - cell viability counter screen (AID 1224844; calls by dose curve; note: nearly all actives have a fitted effect of over 50% in size). Summed up:
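HRE-bla ME-180 cells in medium with 0.5% dialyzed FBS were preincubated 5 hrs at 37C, exposed to compounds for 17 hrs, then viability was read as CellTiter-Glo luminescence after 30 min at room temperature, in the reporter wells.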

Assay [8] can be described thus: qHTS assay to identify small molecule agonists of H2AX (AID 1224845; active = well fitted activation curve with a large enough effect in the signal ratio in the repeat runs, not every such curve was filed as active; the % refers to the signal ratio). Put shortly: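 Phospho-H2AX Ser139 measured by HTRF (ex 320 nm; em 665 and 620 nm) after 24 hr antibody incubation. Compounds, 15 concentrations, 0.76% DMSO, were applied to CHO-K1 cells for 3hr at 37C before lysis.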
Assay [9] can be described thus: qHTS assay to identify small molecule agonists of H2AX - cell viability counter screen (AID 1224847; calls by dose curve; note: top concentration of the series differs between compounds; nearly all actives have a fitted effect of over 30% in size). Summed up:
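We seed wild-type CHO-K1 cells overnight, treat them for 3 hr at 37C with compounds in 15-concentration series, and quantify remaining viability by CellTiter-Glo luminescence.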

Assay [10] can be described thus: qHTS RealTime-Glo MT Cell Viability Assay in HepG2 cells - 24 hour (AID 1224867). Note: nearly all actives have a fitted effect of over 50% in size. Summed up:
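qHTS, HepG2, 600 cells/well, RealTime-Glo (NanoLuc + prosubstrate) added with cells; 5 h preincubation; DMSO compound addition; 37 C; luminescence at 0/8/16/24/32/40 h.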

The nature of assay [11]: qHTS RealTime-Glo MT Cell Viability Assay in HEK293 cells - 32 hour (AID 1224868). Note: top concentration of the series differs between compounds; nearly all actives have a fitted effect of over 50% in size. Put shortly:
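Assay medium contained NanoLuc luciferase plus cell-permeant prosubstrate, added with HEK293 cells at 600 cells/well. After 5 h at 37 C/5% CO2 compounds were added; plates stayed at 37 C for 40 h with serial luminescence reads.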

The nature of assay [12]: A CellTox Green Cytotoxicity Assay to monitor cytotoxicity in HEK293 cells - 0 hour (AID 1224869). Note: nearly all actives have a fitted effect of over 50% in size. Summed up: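 HEK293 cells premixed with CellTox Green dye were seeded at 600 cells/well and left 5 h at 37 C/5% CO2 before pin transfer of 23 nL compound in DMSO. Fluorescence from dye bound to dead-cell DNA was read during 40 h treatment.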
A short description of assay [13]: qHTS RealTime-Glo MT Cell Viability Assay in HepG2 cells - 40 hour (AID 1224870). Note: nearly all actives have a fitted effect of over 50% in size. Summed up:
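Real-time viability: cells seeded at 600 per well together with NanoLuc and cell-permeant prosubstrate, compounds added after 5 h incubation. Luminescence tracked at 0, 8, 16, 24, 32 and 40 h of exposure.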

A short description of assay [14]: qHTS assay to identify small molecule antagonists of the estrogen related receptor signaling pathway with the pleiotropic PPARgamma coactivator (PGC) from Tox21 10K library (AID 1224841; call rule not given here). Put shortly:
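PGC/ERR reporter cells were seeded at 2,000 cells/well and held 6 hours at 37 C/5% CO2 before pin-tool addition of compounds in DMSO. After 18 hours at 37 C, One-Glo was added and luminescence read after 30 minutes at room temperature.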

Assay [15] is described as follows: qHTS assay to identify small molecule agonists of the estrogen related receptor signaling pathway with the pleiotropic PPARgamma coactivator (PGC) from Tox21 10K library (AID 1224842). Note: nearly all actives have a fitted effect of over 15% in size. Note: potency is the fitted concentration of half-maximal effect. Summed up: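 Luminescence from One-Glo (30 min, room temperature) measured after PGC/ERR cells had 18 h at 37 C with pinned compound (23 nL in DMSO). Cells had been seeded at 2,000 per well and pre-incubated 6 h.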

Assay [16] in a line: qHTS assay to identify small molecule agonists of the hypoxia (HIF-1) signaling pathway (AID 1224846; active = well fitted activation curve with a large enough effect in the signal ratio in the repeat runs, not every such curve was filed as active; the % refers to the signal ratio). Put shortly: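 HRE-bla ME-180 cells (beta-lactamase reporter under hypoxia response element) were plated at 2,000 cells/well in medium with 0.5% dialyzed FBS, rested 5 hrs, then given compounds in DMSO for 17 hrs at 37C, 5% CO2. Reporter induction was read with CCF4-AM FRET substrate.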

The nature of assay [17]: qHTS assay to identify small molecule antagonists of the estrogen related receptor (ERR) signaling pathway from Tox21 library (AID 1224848). Note: nearly all actives have a fitted effect of over 50% in size. Summed up:
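Antagonist-mode screen of the Tox21 10K library in an NTP-provided ERR reporter cell line; 18 h compound exposure at 37 C, luminescence measured with ONE-Glo.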

Assay [18] in a line: qHTS assay to identify small molecule agonists of the estrogen related receptor (ERR) signaling pathway from Tox21 library (AID 1224849; calls by dose curve; note: nearly all actives have a fitted effect of over 15% in size). Summed up: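 ERR reporter cell line (NTP) seeded, rested 6 h at 37 C/5% CO2, then pinned with Tox21 compounds in DMSO. After 18 h at 37 C, ONE-Glo luciferase luminescence was read following 30 min at room temperature.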
In assay [19] the target is Thyrotropin receptor (Homo sapiens) (UniProt P16473). Kind of assay: qHTS assay to identify small molecule agonists of the thyroid stimulating hormone receptor (TSHR) signaling pathway (AID 1224843; calls by dose curve; note: nearly all actives have a fitted effect of over 45% in size). Summed up:
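Screening of the Tox21 10K collection used HEK293 cells engineered with TSHR at 800 cells per well. After a 30-min room-temperature compound exposure, HTRF cAMP reagents were added and fluorescence recorded 1 h later.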

The structures appear in SMILES notation. Values without a mark were called inactive. Inconclusive results are not listed. Calls of active or inactive are those of the source. Unless noted, calls come from the whole dose curve; as a rule, active = well fitted curve in the direction sought with a large enough effect in the repeat runs; inconclusive = weak or mixed curves; inactive = no such curve, though single readings can be large; an effect the other way counts as inactive or inconclusive.

Chain of Thyrotropin receptor (Homo sapiens) (P16473 whole entry, looked up): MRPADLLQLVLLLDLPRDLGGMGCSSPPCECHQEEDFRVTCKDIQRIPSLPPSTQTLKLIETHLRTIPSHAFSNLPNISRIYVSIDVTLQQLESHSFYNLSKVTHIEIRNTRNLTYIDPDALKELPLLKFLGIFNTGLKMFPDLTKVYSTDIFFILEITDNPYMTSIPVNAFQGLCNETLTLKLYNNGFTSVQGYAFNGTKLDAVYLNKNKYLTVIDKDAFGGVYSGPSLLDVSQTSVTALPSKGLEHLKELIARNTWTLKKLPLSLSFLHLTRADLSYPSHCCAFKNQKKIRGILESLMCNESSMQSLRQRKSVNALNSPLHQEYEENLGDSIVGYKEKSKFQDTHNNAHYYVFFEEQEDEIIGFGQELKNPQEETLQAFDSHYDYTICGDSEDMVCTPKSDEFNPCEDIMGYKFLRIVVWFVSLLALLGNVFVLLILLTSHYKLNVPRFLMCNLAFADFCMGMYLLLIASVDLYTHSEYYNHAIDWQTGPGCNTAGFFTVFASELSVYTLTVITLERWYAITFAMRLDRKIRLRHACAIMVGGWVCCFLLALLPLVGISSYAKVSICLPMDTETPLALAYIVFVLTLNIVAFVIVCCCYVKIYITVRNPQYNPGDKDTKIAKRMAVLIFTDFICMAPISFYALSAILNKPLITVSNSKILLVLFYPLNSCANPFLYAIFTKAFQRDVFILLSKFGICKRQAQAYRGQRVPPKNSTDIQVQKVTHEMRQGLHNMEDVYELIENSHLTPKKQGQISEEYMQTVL
Chain of Nuclear receptor subfamily 1 group I member 3 (Homo sapiens) (Q14994 whole entry, looked up): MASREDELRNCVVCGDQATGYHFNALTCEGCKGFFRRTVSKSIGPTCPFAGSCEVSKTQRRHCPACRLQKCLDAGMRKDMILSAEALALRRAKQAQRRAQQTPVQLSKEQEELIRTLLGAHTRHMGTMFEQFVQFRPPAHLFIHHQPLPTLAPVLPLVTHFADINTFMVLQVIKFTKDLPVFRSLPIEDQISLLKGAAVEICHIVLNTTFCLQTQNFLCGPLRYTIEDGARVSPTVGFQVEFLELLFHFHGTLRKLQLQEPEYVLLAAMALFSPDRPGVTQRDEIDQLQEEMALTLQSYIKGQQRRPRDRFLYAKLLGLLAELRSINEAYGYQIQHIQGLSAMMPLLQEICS
Chain of Luciferin 4-monooxygenase (Photinus pyralis) (P08659 whole entry, looked up): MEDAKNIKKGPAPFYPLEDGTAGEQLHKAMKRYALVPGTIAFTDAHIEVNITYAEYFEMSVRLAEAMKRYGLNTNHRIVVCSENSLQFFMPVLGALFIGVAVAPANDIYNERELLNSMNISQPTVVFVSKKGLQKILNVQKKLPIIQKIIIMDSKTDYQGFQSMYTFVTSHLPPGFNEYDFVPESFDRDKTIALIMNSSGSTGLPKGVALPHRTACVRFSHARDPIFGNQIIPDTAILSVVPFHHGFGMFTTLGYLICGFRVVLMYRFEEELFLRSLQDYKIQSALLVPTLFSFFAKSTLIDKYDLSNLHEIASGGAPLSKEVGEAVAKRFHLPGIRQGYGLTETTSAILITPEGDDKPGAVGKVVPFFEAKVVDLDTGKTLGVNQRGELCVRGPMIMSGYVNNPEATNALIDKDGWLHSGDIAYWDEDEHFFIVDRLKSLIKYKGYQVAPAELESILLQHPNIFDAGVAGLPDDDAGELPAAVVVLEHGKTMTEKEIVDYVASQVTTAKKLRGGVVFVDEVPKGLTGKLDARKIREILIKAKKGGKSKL

With `CCOC(=O)c1cnc2c(cnn2CC)c1NN=C(C)C`, the Potency entry in assay [1], in assay [4], in assay [5], in [7], in assay [8] and in assay [11] was “inactive” each time. Moreover, the Potency entry in [13] was “inactive”. Also, the call in [2], in [3], in [6], in assay [9], in assay [10] and in assay [12] was inactive.

In the case of `O=C(CO)[C@@H](O)[C@H](O)[C@H](O)CO`, the Potency result in assay [1], in assay [4], in [5], in assay [14], in assay [17] and in assay [11] was “inactive” each time. The Potency entry in assay [13] was “inactive”. Further, the outcome in assay [2], in [3], in [6], in [16], in assay [9] and in assay [18] was inactive. The call in [10] and in assay [12] was inactive. Also, the Potency in assay [15] was 1.7 nM (active).

For the compound `COc1ccccc1OCC1CNC(=O)O1` (stereo not drawn), the Potency result in assay [1], in assay [4], in [5], in [15], in [19] and in [7] was “inactive” in each case. In addition, the Potency result in assay [8], in assay [17], in assay [11] and in assay [13] was “inactive” each time. The result in [2], in assay [3], in assay [6], in [16], in [9] and in assay [18] was inactive. Further, the compound was classed as inactive in assay [10] and in assay [12].

Regarding `Nc1ccncc1N`, the Potency result in [1], in [4], in assay [5], in [19], in assay [7] and in assay [8] was “inactive” throughout. The Potency result in assay [11] and in assay [13] was “inactive” in each case. The result in assay [2], in assay [3], in [6], in [16], in assay [9] and in assay [10] was inactive. For the same compound, the compound was classed as inactive in assay [12].

Take `CC(C)COC(=O)c1ccc(N)cc1`: the compound was classed as inactive in assay [2], in assay [6], in [16], in assay [9], in assay [10] and in assay [12]. Moreover, the Potency entry in assay [4], in assay [14], in assay [19], in assay [7], in assay [8] and in assay [17] was “inactive” in each case. For the same compound, the Potency entry in assay [11] and in assay [13] was “inactive” each time.

In the case of `CCOC(=O)c1ccccc1`, the Potency result in assay [1], in assay [14], in [15], in assay [7], in assay [8] and in assay [17] was “inactive” throughout. The Potency result in [11] and in assay [13] was “inactive” throughout. The compound was called inactive in [2], in [3], in assay [6], in [16], in assay [9] and in assay [18]. For the same compound, the compound was classed as inactive in assay [10] and in assay [12].

Regarding `CN(C)C(=O)Oc1ccc[n+](C)c1`, the Potency result in assay [1], in assay [4], in assay [5], in [15], in assay [19] and in [7] was “inactive” throughout. For the same compound, the Potency entry in assay [8], in assay [17], in assay [11] and in [13] was “inactive” throughout. Further, the call in [2], in assay [3], in [6], in assay [9], in assay [18] and in assay [10] was inactive. Also, the outcome in assay [12] was inactive.

With `COc1cc(C(=O)OC(COCCC(C)C)CN2CCOCC2)cc(OC)c1OC` (stereo not drawn), the Potency result in assay [1], in assay [4], in assay [5], in [19], in [8] and in assay [11] was “inactive” in each case. Further, the Potency entry in assay [13] was “inactive”. The compound was classed as inactive in assay [2], in assay [3], in [6], in assay [16], in assay [9] and in [10]. For the same compound, the outcome in assay [12] was inactive.
